The assay deals with Neuro-2A. As to the kind of experiment: cysteine-reactive anti-target inhibition count, late-stage follow-up, selectivity assay for PME-1 inhibitor project, gel-based competitive ABPP, fluorescence, MBM, Neuro-2A (AID 602468). As to conditions: MBM or Neuro-2A, in situ; series mostly up to 0.25 µM.

The structures appear in SMILES notation. The source made the active and inactive calls. No rule for the calls is given here.

With `CC[C@@]1(c2ccc(C)cc2)C(=O)N(C(=O)OC(C)C)N1C(=O)OC(C)C`, the outcome was inactive.

These data come from PubChem BioAssay AID602468 (The Scripps Research Institute Molecular Screening Center, 2012).
